From paper PMC5540273 (PLoS ONE, 2017)
“And” between values parts separate entries of the source, which are not always exact repeats. Equal entries are not always repeated. Where two headings read alike, the source gives them in different places.

What was measured:
BRSK1 = conditions: concentration: 1 μM, replicates: in singlicate; n = 1
BRSK2 = conditions: concentration: 1 μM, replicates: in singlicate; n = 1
BTK = conditions: concentration: 1 μM, replicates: in singlicate, n = 1
BUB1 = conditions: concentration: 1 μM, replicates: in singlicate, n = 1
CAMK1B = conditions: concentration: 1 μM, replicates: in singlicate, n = 1
CAMK1D = conditions: concentration: 1 μM, replicates: in singlicate, n = 1
CAMK1G = conditions: concentration: 1 μM, replicates: in singlicate; n = 1
CAMK1 = conditions: concentration: 1 μM, replicates: in singlicate, n = 1
CAMK2A = conditions: concentration: 1 μM, replicates: in singlicate; n = 1
CAMK2B = conditions: concentration: 1 μM, replicates: in singlicate; n = 1
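Further: KINOMEscan kinase panel screen.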

SMILES | %Inh (BRSK1) | %Inh (BRSK2) | %Inh (BTK) | %Inh (BUB1) | %Inh (CAMK1B) | %Inh (CAMK1D) | %Inh (CAMK1G) | %Inh (CAMK1) | %Inh (CAMK2A) | %Inh (CAMK2B) | %Inh (BTK; 1 µM) | %Inh (BUB1; 1 µM) | %Inh (CAMK1B; 1 µM) | %Inh (CAMK1D; 1 µM) | %Inh (CAMK1; 1 µM)
CC(C)(C)c1ccc(-n2cnc3c(N)ncnc32)cc1 [SKF-97263] | 18% | 0% | 0% | 18% | 12% | 9% | 0% | 10% | 0% | 0% |  |  |  |  | 
Cl.O=S(=O)(c1cccc(F)c1)c1ccc(Nc2ncnc3cc(Br)sc23)cc1Cl [GSK306886] | 0% | 0% | 0% | 0% | 38% | 10% | 0% | 2% | 0% | 0% |  |  |  |  | 
Nc1nc(-c2cccnc2)c(-c2ccnc3ccccc23)s1 [GW684083] | 10% | 0% | 8% | 58% | 0% | 6% | 0% | 8% | 0% | 0% |  |  |  |  | 
Cl.Cl.c1ccc(-c2cc3ccncc3cc2OC2CCNCC2)cc1 [GSK1122999] | 17% | 6% | 0% | 0% | 0% | 20% | 29% | 3% | 0% | 0% |  |  |  |  | 
Nc1nccc2scc(-c3ccc4c(c3)CCN4C(=O)Cc3cc(F)ccc3F)c12 [GSK2587663] | 4% | 0% | 0% | 45% | 27% | 21% | 4% | 29% | 0% | 0% |  |  |  |  | 
Nc1n[nH]c2nnc(-c3ccccc3)cc12 [SB-517389] | 0% | 0% | 0% | 0% | 38% | 28% | 0% | 15% | 0% | 0% |  |  |  |  | 
COc1ccc(Nc2nccc(N3CCC(NC(=O)c4cccc(NC(C)=O)c4)C3)n2)cc1 (stereo not shown) [GSK1379732] | 0% | 0% | 36% | 54% | 9% | 8% | 0% | 13% | 0% | 0% |  |  |  |  | 
CN1c2ccc(-c3ccc(C(=O)NCCO)cc3)cc2-c2[nH]ncc2S1(=O)=O | 0% | 15% | 6% | 0% | 23% | 45% | 0% | 49% | 67% | 66% |  |  |  |  | 
FC(F)(F)c1cc(Nc2nccc(-c3c(-c4ccc(Cl)cc4)nn4ncccc34)n2)ccc1Cl [GW829351] | 0% | 0% | 0% | 19% | 0% | 0% | 0% | 0% | 30% | 27% |  |  |  |  | 
FC(F)(F)c1ccc(-c2cc(-c3c[nH]nc3-c3ccccn3)ccn2)cc1 [GW599550] | 0% | 0% | 0% | 55% | 35% | 22% | 1% | 23% | 0% | 0% |  |  |  |  | 
Cl.c1ccc(Cn2ccc3cc(Nc4ncnc5ccccc45)ccc32)cc1 [GW275568] | 0% | 20% | 0% | 0% | 34% | 27% | 8% | 24% | 9% | 0% |  |  |  |  | 
CC(C)(C)OC(=O)NC1CCCN(c2cc(-c3ccc4c(N)n[nH]c4c3)nc(N)n2)C1 (stereo not shown) [GSK2286096] | 0% | 0% | 0% | 0% | 25% | 21% | 11% | 16% | 0% | 0% |  |  |  |  | 
O=C(NCCCN1CCCC1=O)c1cnc(NCc2cc(Cl)ccc2Cl)nc1NC1CCNCC1 | 6% | 0% | 0% | 0% | 21% | 6% | 0% | 0% | 0% | 0% |  |  |  |  | 
COc1cc2ncnc(Nc3ccc(OCc4ccccc4Br)c(Cl)c3)c2cc1OC.Cl [GI261590] | 0% | 37% | 0% | 66% | 21% | 0% | 0% | 12% | 0% | 0% |  |  |  |  | 
COC(=O)c1c(-c2ccccc2)c2cc(Cl)ccc2c(=O)n1Cc1ccc(S(C)(=O)=O)cc1 | 0% | 0% | 25% | 0% | 0% | 0% | 9% | 2% | 0% | 0% |  |  |  |  | 
O=C(CCO)NCCn1ccc2ncnc(Nc3ccc(Oc4cccc(C(F)(F)F)c4)c(Cl)c3)c21 | 0% | 0% | 0% | 0% | 0% | 7% | 0% | 0% | 0% | 0% |  |  |  |  | 
O=C(Nc1ccccc1)Nc1ccc(Oc2ccc3nccn3n2)cc1 | 0% | 0% | 0% | 0% | 0% | 0% | 0% | 0% | 0% | 0% |  |  |  |  | 

SMILES | %Inh (BRSK1) | %Inh (BRSK2) | %Inh (BTK) | %Inh (BUB1) | %Inh (CAMK1B) | %Inh (CAMK1D) | %Inh (CAMK1G) | %Inh (CAMK1) | %Inh (CAMK2A) | %Inh (CAMK2B) | %Inh (BTK; 1 µM) | %Inh (BUB1; 1 µM) | %Inh (CAMK1B; 1 µM) | %Inh (CAMK1D; 1 µM) | %Inh (CAMK1; 1 µM)
CS(=O)(=O)CCNCc1ccc(-c2ccc3ncnc(Nc4ccc(OCc5ccccc5)c(Cl)c4)c3c2)o1.Cl [GW574783] | 1% | 0% | 0% | 26% | 0% | 4% | 27% | 14% | 0% | 0% |  |  |  |  | 
C[C@H]1CC[C@@H](C(=O)Nc2ccccc2)CN1c1cc(-c2ccc3c(N)n[nH]c3c2)nc(N)n1 [GSK2283293] | 0% | 0% | 0% | 49% | 23% | 17% | 0% | 11% | 0% | 0% |  |  |  |  | 
Nc1nc(-c2ccccn2)c(-c2ccnc3ccccc23)s1 [GW548057] | 0% | 0% | 8% | 39% | 33% | 8% | 0% | 4% | 1% | 0% |  |  |  |  | 
Fc1cccc(COc2ccc(Nc3ncnc4sc(-c5ccc[nH]5)cc34)cc2Cl)c1 [GW707818] | 1% | 16% | 5% | 25% | 9% | 22% | 0% | 25% | 0% | 0% |  |  |  |  | 
CC(C)N1CCC(n2cnc(-c3ccc(F)cc3)c2-c2ccnc(N)n2)CC1 [SB-223132] | 0% | 0% | 13% | 15% | 0% | 0% | 0% | 0% | 4% | 0% |  |  |  |  | 
COc1ccc(Nc2nccc(N3CCC(NC(=O)Nc4ccc5c(c4)OCO5)C3)n2)cc1 (stereo not shown) [GSK1379745] | 0% | 2% | 32% | 33% | 0% | 8% | 4% | 8% | 0% | 1% |  |  |  |  | 
CNc1nccc(-c2c(-c3ccc(F)cc3)ncn2CCCN2CCOCC2)n1 [SB-222516] | 0% | 3% | 0% | 0% | 0% | 0% | 0% | 0% | 8% | 16% |  |  |  |  | 
CCn1c(-c2ccncc2)nc2cnccc21 [SB-735216] | 0% | 0% | 28% | 15% | 45% | 6% | 0% | 0% | 0% | 0% |  |  |  |  | 
Nc1nc(-c2ccc3c(N)n[nH]c3c2)cc(N2CCC[C@@H](C(=O)Nc3ccccc3)C2)n1.O=C(O)C(F)(F)F.O=C(O)C(F)(F)F [GSK2288359] | 0% | 0% | 0% | 0% | 26% | 11% | 0% | 5% | 0% | 0% |  |  |  |  | 
Cc1ccc(NC(=O)c2cccc(C#N)c2)cc1-c1ccc(C(=O)Nc2ccncc2)cc1 [GSK1398463] | 15% | 0% | 0% | 27% | 0% | 42% | 67% | 49% | 7% | 6% |  |  |  |  | 
CS(=O)(=O)CCNCc1nc(-c2ccc3ncnc(Nc4ccc(OCc5cccc(F)c5)c(Cl)c4)c3c2)cs1.Cl [GW583340] | 0% | 0% | 0% | 0% | 6% | 15% | 2% | 20% | 0% | 0% |  |  |  |  | 
Cc1cccc(-c2nc(Nc3ccc4[nH]nnc4c3)c3ccccc3n2)n1 [GW867587] | 0% | 0% | 0% | 13% | 0% | 0% | 0% | 0% | 0% | 8% |  |  |  |  | 
Clc1cc(Nc2ncnc3cc[nH]c23)ccc1OCc1ccccn1 | 0% | 1% | 0% | 0% | 4% | 33% | 27% | 35% | 0% | 0% |  |  |  |  | 
O=C(Nc1n[nH]c2nc(-c3ccco3)c(Br)cc12)c1ccc(CN2CCCC2)cc1.O=C(O)[C@H](O)[C@@H](O)C(=O)O [SB-742352] | 51% | 24% | 0% | 0% | 0% | 8% | 0% | 0% | 2% | 0% |  |  |  |  | 
Cc1ccc(O)cc1Nc1cc(C(F)(F)F)nc2ccc(-c3ccncc3)cc12 [GW630823] | 3% | 0% | 0% | 0% | 0% | 14% | 1% | 8% | 20% | 2% |  |  |  |  | 
COc1ccc(-c2nc3n(c2-c2ccncc2)CCC3)cc1 [SKF-104493] | 0% | 0% |  |  |  |  | 0% |  | 0% | 0% | 14% and 0% | 67% and 78% | 0% and 26% | 12% and 7% | 0% and 7%
Fc1ccc(Nc2nccc(-c3c(-c4ccc(Cl)cc4)nn4ncccc34)n2)cc1F [GW829058] | 0% | 4% | 75% | 35% | 13% | 32% | 0% | 22% | 16% | 18% |  |  |  |  | 
